# PubChem BioAssay
# Calls of active or inactive are those of the source. Unless noted, how the calls were made is not given here.
# Experiments:
# [1] = A549 cell viability effects, profiling panel, calcein-AM fluorescence, 48 h, basal (AID 1162); details: higher = more signal; further: test concentration not given here
# [2] = adipocyte viability effects, profiling panel, cell-based, 3T3-L1 adipocytes, calcein-AM fluorescence, 48 h, basal (AID 1163); details: 3T3-L1 adipocytes viability, higher = more signal; further: test concentration not given here
# [3] = HepG2 cell viability effects, profiling panel, calcein-AM fluorescence, 48 h, basal (AID 1164); details: higher = more signal; further: test concentration not given here
# [4] = MM1S cell viability effects, profiling panel, calcein-AM fluorescence, 48 h, basal (AID 1165); details: higher = more signal;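 further: viability of MM1S multiple myeloma cells under basal unstimulated conditions; test concentration not given here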
# [5] = basal RPMI8226 viability, no added stimulus, profiling panel, cell-based, calcein-AM fluorescence, 48 h, PK04 Diversity Set (AID 1166); details: RPMI8226 myeloma viability, higher = more signal;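 further: cells grown under basal conditions without added stimulus; test concentration not given here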
# [6] = basal HepG2 mitochondrial membrane potential changes, profiling panel, cell-based, JC-1 fluorescence, 24 h, 100 nL compound (AID 1167); details: higher = more signal; further: test concentration not given here
# [7] = basal 3T3-L1 adipocyte mitochondrial potential changes, profiling panel, cell-based, JC-1 fluorescence, 3T3-L1 adipocytes, 24 h, 100 nL compound (AID 1168); details: JC-1 mitochondrial fluorescence, higher = more signal, called active from +8 up or from −8 down; further: test concentration not given here
# [8] = basal RPMI8226 mitochondrial membrane potential changes, profiling panel, cell-based, JC-1 fluorescence, 24 h, 100 nL compound (AID 1169); details: RPMI8226 myeloma, JC-1 mitochondrial potential fluorescence, higher = more signal; further: test concentration not given here
# [9] = basal MM1S mitochondrial membrane potential changes, profiling panel, cell-based, JC-1 fluorescence, 24 h, 100 nL compound (AID 1170); details: higher = more signal; further: test concentration not given here
# [10] = A549 lung cancer cell viability effects, profiling panel, resazurin fluorescence, 24 h, PK04 Diversity Set (AID 1171); details: higher = more signal, called active from +8 up or from −8 down; further: test concentration not given here
# [11] = HepG2 liver cancer cell viability effects, profiling panel, resazurin fluorescence, 24 h, PK04 Diversity Set (AID 1172); details: higher = more signal; further: test concentration not given here
# [12] = basal S. cerevisiae growth modulation, no modifier, primary screen, OD600, strain BY4716, 24 h, basal condition (AID 1173); details: OD600, 24 h, higher = more signal, called active from +8 up or from −8 down
# [13] = MM1S myeloma cell viability, profiling panel, resazurin fluorescence, basal, 24 h, PK04 Diversity Set (AID 1174); details: higher = more signal, called active from +8 up or from −8 down;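 further: MM1S multiple myeloma cell line; test concentration not given here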
# [14] = target: Dihydroorotate dehydrogenase (quinone), mitochondrial (Plasmodium falciparum (isolate 3D7)) (UniProt Q08210); assay: PfDHODH enzyme inhibitors, primary screen, biochemical, C-terminal His tag, absorbance 600 nm (AID 1175); details: DCIP absorbance 600 nm, higher = more signal, called active from +8 up or from −8 down;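 further: recombinant parasite enzyme with a five histidine tag at its C terminus; test concentration not given here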
# Chain of Dihydroorotate dehydrogenase (quinone), mitochondrial (Plasmodium falciparum (isolate 3D7)) (Q08210 whole entry, looked up): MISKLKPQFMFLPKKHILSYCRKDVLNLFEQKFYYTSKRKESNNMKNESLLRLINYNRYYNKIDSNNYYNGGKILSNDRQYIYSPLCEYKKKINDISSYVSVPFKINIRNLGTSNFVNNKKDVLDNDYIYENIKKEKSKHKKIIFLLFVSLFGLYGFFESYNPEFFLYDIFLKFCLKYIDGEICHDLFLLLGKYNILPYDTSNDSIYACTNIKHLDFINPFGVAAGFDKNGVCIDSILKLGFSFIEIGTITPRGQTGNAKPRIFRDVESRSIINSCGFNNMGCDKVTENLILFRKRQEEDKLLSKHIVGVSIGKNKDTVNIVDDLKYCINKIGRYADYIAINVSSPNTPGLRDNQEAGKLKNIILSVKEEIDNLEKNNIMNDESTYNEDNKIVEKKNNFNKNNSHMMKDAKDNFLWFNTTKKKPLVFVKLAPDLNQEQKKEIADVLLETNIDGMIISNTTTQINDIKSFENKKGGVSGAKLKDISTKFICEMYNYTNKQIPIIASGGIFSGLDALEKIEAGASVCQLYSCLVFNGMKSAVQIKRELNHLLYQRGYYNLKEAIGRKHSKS
# [15] = P. aeruginosa biofilm formation inhibitors, primary screen, strain PAO1, LB-PBS medium, absorbance 600 nm (AID 1176); further: test concentration not given here; details: P. aeruginosa PAO1 growth/biofilm, A600, 12 h; higher = more signal
# [16] = S. cerevisiae RM11-1a growth modifiers, primary screen, strain RM11-1a, OD600, basal, 24 h (AID 1177); details: OD600, 24 h, higher = more signal, called active from +8 up or from −8 down;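 further: cultures grown under basal conditions with no added stressor; test concentration not given here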
# [17] = E. coli acrAB mutant growth effects, primary screen, E. coli filamentation inducers, strain DRC39, OD650, 24 h (AID 1178); details: higher = more signal, called active from +8 up or from −8 down;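 further: growth measured as culture turbidity by optical density at 650 nm; test concentration not given here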
# [18] = E. coli acrAB mutant growth effects, primary screen, E. coli filamentation inducers, strain DRC39, OD650, 48 h (AID 1179);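 further: screen aims at cell division blockers that make cells filament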; details: E. coli DRC39 delta-acrAB growth, higher = more signal, called active from +8 up or from −8 down
# [19] = RPMI8226 myeloma cell viability, profiling panel, resazurin fluorescence, basal, 24 h, PK04 Diversity Set (AID 1180); details: higher = more signal;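 further: RPMI8826 multiple myeloma cell line at 5000 cells per well; test concentration not given here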
# [20] = target: E3 ubiquitin-protein ligase XIAP (Homo sapiens) (UniProt P98170); assay: XIAP binders, primary screen, biophysical, small-molecule microarray, fluorescence 635 nm (AID 1181); details: small-molecule microarray binding, higher = more signal;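 further: score merges 667 nm emission and signal to noise over triplicate slides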
# Chain of E3 ubiquitin-protein ligase XIAP (Homo sapiens) (P98170 whole entry, looked up): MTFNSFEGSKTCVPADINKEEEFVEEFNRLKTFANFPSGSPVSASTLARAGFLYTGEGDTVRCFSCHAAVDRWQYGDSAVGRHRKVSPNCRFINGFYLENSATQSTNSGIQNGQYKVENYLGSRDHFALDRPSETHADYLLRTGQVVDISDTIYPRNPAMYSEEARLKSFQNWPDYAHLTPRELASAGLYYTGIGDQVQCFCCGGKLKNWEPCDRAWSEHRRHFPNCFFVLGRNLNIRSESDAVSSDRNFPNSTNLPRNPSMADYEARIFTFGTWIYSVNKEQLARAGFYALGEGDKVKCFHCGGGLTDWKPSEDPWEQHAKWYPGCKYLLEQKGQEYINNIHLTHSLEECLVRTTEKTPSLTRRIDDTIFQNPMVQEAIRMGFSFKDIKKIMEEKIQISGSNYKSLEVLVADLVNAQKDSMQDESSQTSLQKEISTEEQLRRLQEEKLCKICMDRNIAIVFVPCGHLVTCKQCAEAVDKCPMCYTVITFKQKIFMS
Compound,z-score [1],z-score [2],z-score [3],z-score [4],z-score [5],z-score [6],z-score [7],z-score [8],z-score [9],z-score [10],z-score [11],z-score [12],z-score [13],composite z-score [14],z-score [15],z-score [16],z-score [17],z-score [18],z-score [19],composite z-score [20]
COc1cc2c(cc1OC)CN(C(=O)[C@@H]1[C@H]3C(=O)O[C@H](c4ccccc4)[C@H](c4ccccc4)N3[C@H](c3ccc(O)cc3)[C@@]13C(=O)Nc1ccc(C#CCNC(N)=O)cc13)CC2,0.434,0.0878,-0.659,0.454,-0.375,-1.55,-0.628 (inactive),-0.0414,-0.375,0.795 (inactive),1.1,0.526 (inactive),0.602 (inactive),-0.0904 (inactive),0.723 (inactive),2.03 (inactive),0.595 (inactive),0.322 (inactive),0.431,-0.0663
COc1ccc([Si](C)(C)[C@@H]2[C@@H](CCO)O[C@]3(C(=O)N(Cc4ccccc4)c4ccc(N5C(=O)COc6ccccc65)cc43)[C@H]2C)cc1,-1.4,0.155,-1.08,-2.24,-0.0589,0.102,0.222 (inactive),-0.741,-0.857,-0.177 (inactive),1.52,2.09 (inactive),-0.657 (inactive),-0.0636 (inactive),1.2 (inactive),4.54 (inactive),-0.141 (inactive),-0.266 (inactive),-0.976,-0.0599
CC(C)C(CO)N1C(=O)[C@@H]2[C@H]3C(=O)OCC=C[C@H]3OC23C=CCN(CCN2CCOCC2)C(=O)[C@@H]13 (stereo not given in full),-0.334,-0.347,-0.434,-0.201,0.372,-0.982,-0.648 (inactive),0.237,0.105,-0.324 (inactive),-0.173,0.306 (inactive),-0.505 (inactive),0.395 (inactive),-0.814 (inactive),1.21 (inactive),-0.934 (inactive),-1.06 (inactive),-0.371,-0.518
C[N+](C)(C)CCCC[C@@H]1NC(=O)[C@@H]2C[C@H](C(=O)NCCCCCNC(=O)CS)[C@H](c3cccc(OCCO)c3)N2C1=O,0.884,-0.0052,0.289,-0.0724,-1.31,1.8,-0.364 (inactive),0.245,-0.243,0.764 (inactive),0.839,-0.385 (inactive),0.223 (inactive),1.09 (inactive),-0.199 (inactive),0.342 (inactive),0.461 (inactive),0.983 (inactive),0.228,-0.0562
CCCCCCCCCCC(O)C1C=CC2C(=O)NC(=O)C2N1Nc1ccccn1 (stereo not given),-3.22,-0.964,-4.08,-3.81,-4.13,-3.82,-0.46 (inactive),-0.944,-0.657,-1.5 (inactive),-2.19,-10.4 (active),-2.8 (inactive),0.364 (inactive),2.43 (inactive),-5.05 (inactive),-2.29 (inactive),-3.65 (inactive),-1.64,0.0153
CN1C(=O)C2C=CC(C(O)c3ccc(F)cc3)N(N3CCCCC3)C2C1=O (stereo not given),-1.1,-1.24,-0.572,-1.05,0.0924,-1.43,-0.487 (inactive),0.00989,-0.118,-0.707 (inactive),-1.49,1.62 (inactive),-1.78 (inactive),-0.555 (inactive),1.41 (inactive),1.42 (inactive),-1.02 (inactive),-0.837 (inactive),-1.79,-0.0727
Cc1ccc(N2C(=O)c3ccccc3[C@](C)(C(=O)NC(C)C)[C@@H]2c2ccc(CO)cc2)nc1,-0.465,0.92,-1.37,-1.03,-1.35,-0.42,-0.424 (inactive),-0.586,1.34,0.0095 (inactive),-0.591,0.201 (inactive),0.761 (inactive),-3.7 (inactive),0.599 (inactive),-0.243 (inactive),0.381 (inactive),-0.111 (inactive),0.818,-0.272
CO[C@H]1O[C@H](CO)[C@@H](OC(=O)Nc2cccc(F)c2)[C@H](OC(=O)Nc2ccc3c(c2)OCO3)[C@H]1OC(=O)Nc1ccc2c(c1)OCO2,-0.598,0.424,-1.86,-1.17,-2.11,-0.216,0.712 (inactive),-0.313,-0.0179,-1.14 (inactive),-0.252,1.55 (inactive),-1.53 (inactive),-0.222 (inactive),1.38 (inactive),1.48 (inactive),1.49 (inactive),0.378 (inactive),-1.89,0.652
